# Assay results taken from PubChem BioAssay (Tox21).
# Several values for one entry are separate records, joined by “and”; a condition that tells them apart may be missing. Identical values can stand only once. Results filed as inconclusive are left out. Values without a mark were called inactive. Activity calls are given as the source filed them. Unless noted, calls follow the shape of the dose curve; as a rule, active = well fitted cell-killing curve with a large enough effect in the repeat runs; inconclusive = weak or mixed curves, or effect the other way; inactive = flat fitted curve, though single readings scatter.
# Molecular target: Estrogen receptor beta (Homo sapiens) (UniProt Q92731)
# Test: qHTS assay to identify small molecule antagonists of the estrogen receptor beta (ER-beta) signaling pathway (AID 1259378; active = well fitted inhibition curve with a large enough effect in the signal ratio in the repeat runs, not every such curve was filed as active; the % refers to the signal ratio)
# Details: ER-beta-UAS-bla HEK293T, beta-lactamase FRET ratio, 16 h; series mostly up to 92.4 µM; activity, negative = inhibition: at the top concentration
# How it was run: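 ER-beta-UAS-bla HEK293T cells in 2% charcoal-stripped FBS medium treated with compound plus 1nM final 17-beta-estradiol for 16 hr at 37C. Beta-lactamase reporter read by FRET substrate fluorescence after 2 hours at room temperature.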
# % is scaled to controls: 0 for no effect and ±100 for the full control effect; potency is read from the fitted curve at half-maximal effect.
# Estrogen receptor beta (Homo sapiens), sequence (Q92731 whole entry, looked up): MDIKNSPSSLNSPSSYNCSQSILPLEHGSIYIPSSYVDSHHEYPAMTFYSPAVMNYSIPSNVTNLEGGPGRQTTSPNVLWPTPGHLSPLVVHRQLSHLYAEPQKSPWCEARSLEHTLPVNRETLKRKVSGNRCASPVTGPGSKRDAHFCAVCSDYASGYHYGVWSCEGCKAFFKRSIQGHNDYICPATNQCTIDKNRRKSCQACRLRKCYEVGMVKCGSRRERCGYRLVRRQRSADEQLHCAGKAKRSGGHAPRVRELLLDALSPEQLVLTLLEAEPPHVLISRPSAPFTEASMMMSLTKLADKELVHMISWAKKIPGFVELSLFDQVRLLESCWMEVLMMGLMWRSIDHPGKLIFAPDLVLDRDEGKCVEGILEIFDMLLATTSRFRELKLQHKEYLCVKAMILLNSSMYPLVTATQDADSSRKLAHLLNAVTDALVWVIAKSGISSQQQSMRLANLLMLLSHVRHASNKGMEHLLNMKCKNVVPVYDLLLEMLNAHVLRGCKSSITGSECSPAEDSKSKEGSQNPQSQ
SMILES,"activity, negative = inhibition [%]",Potency
CN(C)c1ccc(C2(c3ccc(N(C)C)cc3)OC(=O)c3cc(N(C)C)ccc32)cc1,19.1,
CCOC(=O)c1nc(C(Cl)(Cl)Cl)n(-c2ccc(Cl)cc2Cl)n1,,54.5 µM (active)
Cc1cc2c(cc1C(F)(F)F)N(C(=O)Nc1ccc(Oc3cccnc3C)nc1)CC2,,19.6 µM (active)
O=CC=C(c1ccccc1)c1ccccc1,,7.76 µM (active)

# Test system: not listed separately
# Test: qHTS assay to identify small molecule agonists of the androgen receptor (AR) signaling pathway in the presence of an antagonist - cell viability counter screen (AID 1259379); also: nearly all actives have a fitted effect of over 25% in size;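 as to activity change, negative = cytotoxicity: MDA-kb2 human breast cancer cells carrying an MMTV luciferase reporter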
# Details: MDA-kb2 viability, CellTiter-Fluor, 16 h; series mostly up to 92.4 µM; activity change, negative = cytotoxicity: at the top concentration
# How it was run: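 Fluorescence from CellTiter-Fluor, added after 15 hr and read 1 hr later, gave cell viability. Cells were MDA-kb2 exposed to compounds (15 concentrations) in the presence of 3.0uM nilutamide at 37C, 0% CO2.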
SMILES,Potency,"activity change, negative = cytotoxicity"
Nc1nc2ccccc2n1Cc1ccc(F)cc1,26.6 µM (active),
CCCCC(CC)COC(=O)c1ccccc1C(=O)O (stereo not drawn),,0.729%
N/C(=N\N=C\c1ccc(Cl)cc1)N/N=C/c1ccc(Cl)cc1,29.8 µM (active),
O=[N+]([O-])c1cc([N+](=O)[O-])c2ccc(S(=O)(=O)O)cc2c1O,21.6 µM (active),
C[C@H](CCC(=O)O)[C@H]1CC[C@H]2[C@@H]3CC[C@@H]4C[C@H](O)CC[C@]4(C)[C@H]3CC[C@]12C,inactive,
CCOc1ccc2nc3cc(N)ccc3c(N)c2c1,,1.03% [at 42.5 µM]
Cc1ccc(O)c(C(C)(C)C)c1,inactive,
C/C=C1/C(=O)C[C@H]2[C@@H]3CCC4=CC(=O)CC[C@]4(C)[C@H]3CC[C@]12C,54.3 µM (active),
CC1=NC(C)OC1C (stereo not drawn),,-9.67%
C[n+]1cc2c3c(ccc2c2ccc4cc5c(cc4c21)OCO5)OCO3,11.6 µM (active),
CN(C)c1ccc(C2(c3ccc(N(C)C)cc3)OC(=O)c3cc(N(C)C)ccc32)cc1,,0.279%
CCCC(C)c1ccccc1O (stereo not drawn),,-4.51%
CCOC(=O)c1nc(C(Cl)(Cl)Cl)n(-c2ccc(Cl)cc2Cl)n1,,0.492%
CNc1ccc(O)cc1,61 µM (active),
CC(C)(C)C1CCC(CC2=C(O)c3ccccc3C(=O)C2=O)CC1 (stereo not drawn),13.3 µM (active),
NC(=O)CC[C@@H]1NC(=O)[C@H](Cc2ccccc2)NC(=O)[C@H](Cc2ccc(O)cc2)NC(=O)CCSSC[C@@H](C(=O)N2CCC[C@H]2C(=O)N[C@@H](CCCN=C(N)N)C(=O)NCC(N)=O)NC(=O)[C@H](CC(N)=O)NC1=O,,0.0376% [at 42.5 µM]
O=C1C=CC(=O)N1c1ccc(Cc2ccc(N3C(=O)C=CC3=O)cc2)cc1,48.6 µM (active),
O=C(OCC1CO1)C1CCCCC1C(=O)OCC1CO1 (stereo not drawn),,-3.28%
Clc1ccc(C(Cn2ccnc2)OCc2ccc(Sc3ccccc3)cc2)c(Cl)c1 (stereo not drawn),,0.839% [at 42.5 µM]
CCN(C(=O)N(CC)c1ccccc1)c1ccccc1,,-2.16%
CC1(C)CCC(C)(C)c2cc(C(=O)Nc3ccc(C(=O)O)cc3)ccc21,,-4.75%
CN(C)CCCOC1(Cc2ccccc2)CCCCCC1,,-1.12% [at 42.5 µM]
Cc1cc2c(cc1C(F)(F)F)N(C(=O)Nc1ccc(Oc3cccnc3C)nc1)CC2,55.3 µM (active),
CCN(C(=O)c1cc(C)cc(OC[C@H](C)Nc2ccncc2)c1)C(C)C,,1.66% [at 42.5 µM]
CCCCCCCCCCCC[N+](C)(C)CCCCCCCCCCCC,30.6 µM (active),
CS(=O)(=O)CCNCc1ccc(-c2ccc3ncnc(Nc4ccc(OCc5cccc(F)c5)c(Cl)c4)c3c2)o1,15 µM (active),
O=C(Nc1cccc([N+](=O)[O-])c1)c1cc2ccccc2cc1O,3.86 µM (active),
CC(=O)S[C@@H]1CC2=CC(=O)CC[C@]2(C)[C@H]2CC[C@@]3(C)[C@@H](CC[C@@]34CCC(=O)O4)[C@H]12,,-5.03%

# Test system: not listed separately
# Test: qHTS assay to identify small molecule agonists of the estrogen receptor beta (ER-beta) signaling pathway - cell viability counter screen (AID 1259380); also: nearly all actives have a fitted effect of over 30% in size
# Details: ER-beta-bla HEK293T viability, CellTiter-Glo luminescence, 16 h; series mostly up to 92.4 µM; activity change, negative = cytotoxicity: at the top concentration
# How it was run: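 Same-well viability counter screen. Cells: ER-beta-UAS-bla HEK293T, plated 6 hr before compound, in 2% charcoal-stripped FBS. Compound exposure 16 hr, 37C; viability by CellTiter-Glo luminescence after 30 min at room temperature.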
SMILES,Potency,"activity change, negative = cytotoxicity"
CC(C)(C)CC(C)(C)c1ccc(O)c(Cc2ccc(Cl)cc2Cl)c1,11.9 µM (active),
N/C(=N\N=C\c1ccc(Cl)cc1)N/N=C/c1ccc(Cl)cc1,29.8 µM (active),
C[C@@H]1C[C@H]2[C@@H]3CCC4=CC(=O)C=C[C@]4(C)[C@@]3(Cl)[C@@H](O)C[C@]2(C)[C@@]1(OC(=O)c1ccco1)C(=O)CCl,8.41 µM (active),
O=[N+]([O-])c1cc([N+](=O)[O-])c2ccc(S(=O)(=O)O)cc2c1O,,3.12%
C[C@H](CCC(=O)O)[C@H]1CC[C@H]2[C@@H]3CC[C@@H]4C[C@H](O)CC[C@]4(C)[C@H]3CC[C@]12C,48.4 µM (active) and 48.6 µM (active),
CC1=NC(C)OC1C (stereo not drawn),,1.31%
C[n+]1cc2c3c(ccc2c2ccc4cc5c(cc4c21)OCO5)OCO3,2.59 µM (active),
CN(C)c1ccc(C2(c3ccc(N(C)C)cc3)OC(=O)c3cc(N(C)C)ccc32)cc1,,-13.4%
CCOC(=O)c1nc(C(Cl)(Cl)Cl)n(-c2ccc(Cl)cc2Cl)n1,54.5 µM (active),
OCCN1CCN(CC/C=C2/c3ccccc3Sc3ccc(C(F)(F)F)cc32)CC1,21.1 µM (active),
NC(=O)CC[C@@H]1NC(=O)[C@H](Cc2ccccc2)NC(=O)[C@H](Cc2ccc(O)cc2)NC(=O)CCSSC[C@@H](C(=O)N2CCC[C@H]2C(=O)N[C@@H](CCCN=C(N)N)C(=O)NCC(N)=O)NC(=O)[C@H](CC(N)=O)NC1=O,,7.65% [at 42.5 µM]
O=C1C=CC(=O)N1c1ccc(Cc2ccc(N3C(=O)C=CC3=O)cc2)cc1,48.6 µM (active),
O=C(OCC1CO1)C1CCCCC1C(=O)OCC1CO1 (stereo not drawn),,-4.29%
CCN(C(=O)N(CC)c1ccccc1)c1ccccc1,,-3.29%
CCN(C(=O)c1cc(C)cc(OC[C@H](C)Nc2ccncc2)c1)C(C)C,,3.07% [at 42.5 µM]
CCCCCCCCCCCC[N+](C)(C)CCCCCCCCCCCC,21.7 µM (active),
CS(=O)(=O)CCNCc1ccc(-c2ccc3ncnc(Nc4ccc(OCc5cccc(F)c5)c(Cl)c4)c3c2)o1,13.3 µM (active),
O=C(O)c1cc(O)c2c(c1)C(=O)c1cccc(O)c1C2=O,,-4.65%
O=CC=C(c1ccccc1)c1ccccc1,27.5 µM (active),
O=C(Nc1cccc([N+](=O)[O-])c1)c1cc2ccccc2cc1O,30.6 µM (active),
CC(=O)S[C@@H]1CC2=CC(=O)CC[C@]2(C)[C@H]2CC[C@@]3(C)[C@@H](CC[C@@]34CCC(=O)O4)[C@H]12,30.6 µM (active),
